# Test results published in PubChem BioAssay AID1508601 (ICCB-Longwood Screening Facility, Harvard Medical School, 2020).
# Several values for one entry are separate records, joined by “and”; a condition that tells them apart may be missing. Equal values may be shown once. Screen size: about 5,700 compounds; about 85 (1%) were called active. No stated cut-off is given here; in the data, active means p53-positive nuclei above about 36% (passing the limit was not always enough); inactive means the rest. What follows is part of a selection rich in actives, with near analogues and random picks from the rest.
# Tests used:
# [1] = p53 stabilisation in HPV-positive human cells, imaging, p53-positive nuclei imaging, 24 h, 48 h (AID 1508601); conditions: 24/48 h
# [2] = target: Cellular tumor antigen p53 (Homo sapiens) (UniProt P04637); assay: as above; conditions: 24/48 h, stronger effect = higher value
# Sequence of Cellular tumor antigen p53 (Homo sapiens) (P04637 whole entry, looked up): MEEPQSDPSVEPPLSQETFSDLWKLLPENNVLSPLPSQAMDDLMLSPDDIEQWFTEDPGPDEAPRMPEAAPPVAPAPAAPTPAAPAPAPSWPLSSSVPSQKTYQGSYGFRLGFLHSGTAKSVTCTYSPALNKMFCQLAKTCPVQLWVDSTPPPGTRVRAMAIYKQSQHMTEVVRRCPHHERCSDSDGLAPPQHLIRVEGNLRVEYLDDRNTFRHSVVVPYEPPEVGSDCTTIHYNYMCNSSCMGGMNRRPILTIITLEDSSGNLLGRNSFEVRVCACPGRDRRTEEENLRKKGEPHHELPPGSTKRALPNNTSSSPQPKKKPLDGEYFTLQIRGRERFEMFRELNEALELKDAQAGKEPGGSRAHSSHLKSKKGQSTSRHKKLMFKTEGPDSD
# [3] = measured here: cell number at 24 h, Library stock concentration: 80 uM
# [4] = measured here: cell number at 24 h, Library stock concentration: 400 uM
# [5] = measured here: cell number at 24 h, Library stock concentration: 2 mM
# [6] = measured here: cell number at 24 h, Library stock concentration: 3.33 mM
# [7] = measured here: cell number at 24 h, Library stock concentration: 10 mM
# [8] = measured here: cell number at 48 h, Library stock concentration: 80 uM
# [9] = measured here: cell number at 48 h, Library stock concentration: 400 uM
# [10] = measured here: cell number at 48 h, Library stock concentration: 2 mM
# [11] = measured here: cell number at 48 h, Library stock concentration: 3.33 mM
# [12] = measured here: cell number at 48 h, Library stock concentration: 10 mM
# [13] = Library stock concentration: 80 uM
# [14] = Library stock concentration: 400 uM
# [15] = Library stock concentration: 2 mM
# [16] = Library stock concentration: 3.33 mM
# [17] = Library stock concentration: 10 mM
# [18] = measured here: p53 positive nuclei at 24 h, Library stock concentration: 80 uM
# [19] = measured here: p53 positive nuclei at 24 h, Library stock concentration: 400 uM
# [20] = measured here: p53 positive nuclei at 24 h, Library stock concentration: 2 mM
# [21] = measured here: p53 positive nuclei at 24 h, Library stock concentration: 3.33 mM
# [22] = measured here: p53 positive nuclei at 24 h, Library stock concentration: 10 mM
# [23] = measured here: cell number at 24 h, concentration not given here
# [24] = measured here: cell number at 48 h, concentration not given here
# [25] = measured here: p53 positive nuclei at 24 h, concentration not given here
structure (smiles),measurement,setting,value
O=C(O)C=Cc1ccc(Cn2ccnc2)cc1,"nuclei count, normalised",[1]; [3],111%
same,"nuclei count, normalised",[1]; [4],104%
same,"nuclei count, normalised",[1]; [5],103%
same,"nuclei count, normalised",[1]; [6],103% and 107%
same,"nuclei count, normalised",[1]; [7],108%
same,"nuclei count, normalised",[1]; [8],108%
same,"nuclei count, normalised",[1]; [9],104%
same,"nuclei count, normalised",[1]; [10],103%
same,"nuclei count, normalised",[1]; [11],110% and 99.3%
same,"nuclei count, normalised",[1]; [12],103%
same,"p53-positive nuclei, normalised",[2]; [13],0.0181% (inactive)
same,"p53-positive nuclei, normalised",[2]; [14],0.0683% (inactive)
same,"p53-positive nuclei, normalised",[2]; [15],0.0233% (inactive)
same,"p53-positive nuclei, normalised",[2]; [16],-0.0503% (inactive) and -0.0965% (inactive)
same,"p53-positive nuclei, normalised",[2]; [17],-0.178% (inactive)
same,"p53-positive nuclei, normalised",[2]; [18],0.0685%
same,"p53-positive nuclei, normalised",[2]; [19],0.0107%
same,"p53-positive nuclei, normalised",[2]; [20],0.0098%
same,"p53-positive nuclei, normalised",[2]; [21],-0.252% and -0.232%
same,"p53-positive nuclei, normalised",[2]; [22],-0.12%
CCCCCCCCNC(=O)Cc1c(C)n(C(=O)c2ccc(Cl)cc2)c2ccc(OC)cc12,"nuclei count, normalised",[1]; [23],104%
same,"nuclei count, normalised",[1]; [24],112%
same,"p53-positive nuclei, normalised",[2]; concentration not given here,0.0988% (inactive)
same,"p53-positive nuclei, normalised",[2]; [25],-0.0319%
O=C1CCCc2occ(C(=O)N3CCc4[nH]nc(C5CCC5)c4C3)c21,"nuclei count, normalised",[1]; [23],110%
same,"nuclei count, normalised",[1]; [24],114%
same,"p53-positive nuclei, normalised",[2]; concentration not given here,-0.00738% (inactive)
same,"p53-positive nuclei, normalised",[2]; [25],-0.086%
OCCCCCNc1nccc(-c2cnn(-c3ccccc3F)c2)n1,"nuclei count, normalised",[1]; [23],112%
same,"nuclei count, normalised",[1]; [24],73.8%
same,"p53-positive nuclei, normalised",[2]; concentration not given here,0.562% (inactive)
same,"p53-positive nuclei, normalised",[2]; [25],-0.0884%
OCCCCCNc1nccc(-c2cnn(-c3ccc(F)cc3)c2)n1,"nuclei count, normalised",[1]; [23],103%
same,"nuclei count, normalised",[1]; [24],103%
same,"p53-positive nuclei, normalised",[2]; concentration not given here,-0.0141% (inactive)
same,"p53-positive nuclei, normalised",[2]; [25],0.508%
OCCCNc1cc(-c2ccnc(Nc3cccc(Cl)c3)n2)ccn1,"nuclei count, normalised",[1]; [3],46%
same,"nuclei count, normalised",[1]; [4],37.5%
same,"nuclei count, normalised",[1]; [5],37%
same,"nuclei count, normalised",[1]; [7],36.9%
same,"nuclei count, normalised",[1]; [8],28.8%
same,"nuclei count, normalised",[1]; [9],20.8%
same,"nuclei count, normalised",[1]; [10],22.2%
same,"nuclei count, normalised",[1]; [12],23.8%
same,"p53-positive nuclei, normalised",[2]; [13],75.9% (active)
same,"p53-positive nuclei, normalised",[2]; [14],41.8% (inactive)
same,"p53-positive nuclei, normalised",[2]; [15],16.5% (inactive)
same,"p53-positive nuclei, normalised",[2]; [17],8.11% (inactive)
same,"p53-positive nuclei, normalised",[2]; [18],23.9%
same,"p53-positive nuclei, normalised",[2]; [19],2.63%
same,"p53-positive nuclei, normalised",[2]; [20],2.24%
same,"p53-positive nuclei, normalised",[2]; [22],1.34%
NC(=Nc1ccc(F)cc1)NO,"nuclei count, normalised",[1]; [23],101%
same,"nuclei count, normalised",[1]; [24],95.3%
same,"p53-positive nuclei, normalised",[2]; concentration not given here,0.0683% (inactive)
same,"p53-positive nuclei, normalised",[2]; [25],-0.0286%
O=C(C=Cn1cnc(-c2cc(C(F)(F)F)cc(C(F)(F)F)c2)n1)N1CC(F)(F)C1,"nuclei count, normalised",[1]; [6],66.2%
same,"nuclei count, normalised",[1]; [11],53%
same,"p53-positive nuclei, normalised",[2]; [16],0.0748% (inactive)
same,"p53-positive nuclei, normalised",[2]; [21],-0.238%
O=C(O)CCC/C=C\C[C@H]1C(=O)C[C@@H](O)[C@@H]1/C=C/[C@@H](O)CCc1ccccc1,"nuclei count, normalised",[1]; [23],102%
same,"nuclei count, normalised",[1]; [24],107%
same,"p53-positive nuclei, normalised",[2]; concentration not given here,0.0806% (inactive)
same,"p53-positive nuclei, normalised",[2]; [25],0.0378%
Cc1nn(C)cc1-c1ccnc(N2CCCC(c3nc4c(C)cccc4[nH]3)C2)n1 (stereo not drawn),"nuclei count, normalised",[1]; [23],103%
same,"nuclei count, normalised",[1]; [24],106%
same,"p53-positive nuclei, normalised",[2]; concentration not given here,-0.267% (inactive)
same,"p53-positive nuclei, normalised",[2]; [25],-0.151%
CC1(C)S[C@@H]2C(NC(=O)C(C(=O)O)c3ccccc3)C(=O)N2C1C(=O)O (stereo partly drawn),"nuclei count, normalised",[1]; [6],119%
same,"nuclei count, normalised",[1]; [11],111%
same,"p53-positive nuclei, normalised",[2]; [16],-0.208% (inactive)
same,"p53-positive nuclei, normalised",[2]; [21],-0.327%
CC(C)c1nn(-c2c(Cl)cccc2Cl)c2nc(Cc3ccc(OCCO)cc3)[nH]c(=O)c12,"nuclei count, normalised",[1]; [3],64.8%
same,"nuclei count, normalised",[1]; [4],36%
same,"nuclei count, normalised",[1]; [5],26.2%
same,"nuclei count, normalised",[1]; [7],26.4%
same,"nuclei count, normalised",[1]; [8],50.6%
same,"nuclei count, normalised",[1]; [9],25.1%
same,"nuclei count, normalised",[1]; [10],17.9%
same,"nuclei count, normalised",[1]; [12],18.4%
same,"p53-positive nuclei, normalised",[2]; [13],27.9% (inactive)
same,"p53-positive nuclei, normalised",[2]; [14],67% (active)
same,"p53-positive nuclei, normalised",[2]; [15],32.9% (inactive)
same,"p53-positive nuclei, normalised",[2]; [17],34.7% (inactive)
same,"p53-positive nuclei, normalised",[2]; [18],18.6%
same,"p53-positive nuclei, normalised",[2]; [19],19.1%
same,"p53-positive nuclei, normalised",[2]; [20],6.59%
same,"p53-positive nuclei, normalised",[2]; [22],4.85%
